Screening data (PubChem)
The list is not random: actives were taken first. Their share in the collection is about 1.8%.
PAD4 inh: human PAD4 inhibitors, primary screen, biochemical, fluorescence polarization, 1536-well format | actives 0.41% (n = 330,000) | inhibition, % at 6.36 µM | recombinant PAD4, RCA probe fluorescence polarization | AID 485272, 2010;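 active = percent inhibition above a cutoff equal to the mean of all tested compounds plus 3 SD, cut at about 15% in these data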;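 note: 0% = PAD4 with RCA probe and DMSO and 100% = probe without PAD4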
PME-1 primary: PME-1 inhibitors via competitive probe labeling, primary screen, biochemical, fluorescence polarization, FP-Rh probe, HTS | actives 0.53% (n = 320,000) | inhibition, % at 5.9 µM | Protein phosphatase methylesterase 1 (Homo sapiens), Q9Y570 | recombinant PME-1;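 active = inhibition above the campaign mean of all compounds plus 3 SD, cut at about 26% in these data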;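 note: competitive labeling of PME-1 active site by serine hydrolase directed probe; 0% = PME-1 with DMSO and 100% = wells lacking PME-1 enzyme; inhibitors block probe labeling so polarization falls and inhibition rises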
Target sequence (Q9Y570 whole entry, looked up): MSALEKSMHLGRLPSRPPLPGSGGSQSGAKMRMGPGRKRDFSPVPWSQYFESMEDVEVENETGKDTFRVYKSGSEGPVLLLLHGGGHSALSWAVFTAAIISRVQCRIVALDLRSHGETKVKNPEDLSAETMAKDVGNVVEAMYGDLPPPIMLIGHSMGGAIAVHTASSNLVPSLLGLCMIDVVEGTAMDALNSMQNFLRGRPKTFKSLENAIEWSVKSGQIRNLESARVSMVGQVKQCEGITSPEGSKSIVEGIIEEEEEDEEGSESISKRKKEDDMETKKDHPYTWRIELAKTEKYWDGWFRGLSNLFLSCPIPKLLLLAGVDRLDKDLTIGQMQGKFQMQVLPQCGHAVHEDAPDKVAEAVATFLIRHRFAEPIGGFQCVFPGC
LYPLA2 counter: LYPLA2 inhibitors, primary screen, counter-screen for PME1 inhibitor project, biochemical, fluorescence polarization, FP-Rh probe ABPP. recombinant LYPLA2. Acyl-protein thioesterase 2 (Homo sapiens), O95372. inhibition, % at 5.9 µM. actives 0.38% (n = 320,000). AID 2177, 2009;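 active = inhibition above the screen-wide mean plus 3 SD, limit set per campaign, cut at about 26% in these data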;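 note: 0% = LYPLA2 with DMSO and 100% = wells lacking LYPLA2 enzyme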
Fam108B inh: mouse Fam108B serine hydrolase inhibitors, primary screen, counter-screen for RBBP9 inhibitor project, biochemical, fluorescence polarization. recombinant Fam108B, FP-Rh probe fluorescence polarization. actives 0.33% (n = 300,000). AID 1947, 2009. inhibition, % at 9.51 µM;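 active = inhibition above the screen mean inhibition plus 3 SD, computed separately per campaign, cut at about 18% in these data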;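 note: inhibitors lower polarization as less probe binds the enzyme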
LYPLA1 inh: LYPLA1 inhibitors, primary screen, counter-screen for PME1 inhibitor project, biochemical, fluorescence polarization, FP-Rh probe ABPP; Acyl-protein thioesterase 1 (Homo sapiens), O75608; AID 2174, 2009; actives 0.16% (n = 320,000); inhibition, % at 5.9 µM; recombinant LYPLA1;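 active = inhibition above the mean of all tested compounds plus 3 SD, set per campaign, cut at about 14% in these data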;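 note: inhibitors block serine hydrolase probe labeling of LYPLA1 so polarization falls; 0% = enzyme with DMSO and 100% = wells lacking LYPLA1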
Target sequence (O75608 whole entry, looked up): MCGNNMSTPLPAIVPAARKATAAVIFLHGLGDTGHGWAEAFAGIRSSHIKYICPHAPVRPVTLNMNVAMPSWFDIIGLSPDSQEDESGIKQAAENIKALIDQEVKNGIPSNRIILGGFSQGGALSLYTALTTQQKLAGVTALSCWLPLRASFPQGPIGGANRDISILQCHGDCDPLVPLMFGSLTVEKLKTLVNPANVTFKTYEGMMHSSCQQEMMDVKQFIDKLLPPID
GSTO1 inh: inhibitors of recombinant GSTO1, primary screen, counter-screen for RBBP9 inhibitor project, biochemical, fluorescence polarization. Glutathione S-transferase omega-1 (Homo sapiens), P78417. actives 1.1% (n = 300,000). inhibition, % at 5.96 µM. AID 1974, 2009. activity-based probe fluorescence polarization;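 active = inhibition above the campaign mean inhibition plus 3 SD, cut at about 35% in these data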;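 note: 0% = GSTO1-1 with DMSO and 100% = wells lacking GSTO1-1 enzyme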
GSTO1 confirm: GSTO1 inhibitor hit confirmation, counter-screen for RBBP9 inhibitor project, biochemical, fluorescence polarization, triplicate. shares compounds with GSTO1 inh. recombinant GSTO1, probe fluorescence polarization. inhibition, % at 5.96 µM. actives 54% (n = 2,400). AID 2176, 2009;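 active = inhibition above the primary screen's cutoff, its mean inhibition plus 3 SD, cut at about 35% in these data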;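 note: loss of polarization as inhibitors block binding of rhodamine sulfonate ester activity probe; 0% = GSTO1 with DMSO and 100% = wells lacking GSTO1 enzyme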
GSTO1 ABPP inh: inhibitors of purified human GSTO1, late-stage follow-up, biochemical, gel ABPP, SE-Rh probe, percent inhibition; shares compounds with GSTO1 inh; actives 30% (n = 130); inhibition, % at 1 µM; recombinant GSTO1, gel ABPP SE-Rh probe fluorescence;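 active = inhibition of the enzyme GSTO1 above about 75%, limit read from the data; inactive = inhibition below that limit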
Numbers without * were called inactive; x = no result shown.

SMILES	PAD4 inh	PME-1 primary	LYPLA2 counter	Fam108B inh	LYPLA1 inh	GSTO1 inh	GSTO1 confirm	others
CCCCNC(=O)Oc1cc(CCl)on1	-0.6	1.4	5.1	0.5	-1.0	83.0*	91.1*	GSTO1 ABPP inh=21.0
COc1ccc(C(CC(=O)c2ccc(O)cc2)S(=O)(=O)c2ccc(C)cc2)cc1 (stereo not given)	-1.0	-0.4	2.9	0.9	2.8	39.6*	-5.1
Cc1ccc(S(=O)(=O)/N=C2\C(=O)c3ccccc3C([O-])=C2n2cc[n+](CCC(C)C)c2)cc1	-5.7	2.1	3.0	2.9	-0.7	75.8*	70.6*
COC(=O)N1C(=O)[C@@](c2ccccc2)(C2CCCC2)N1C(=O)OC	3.5	22.9	-0.4	6.3	2.4	7.8	x
COc1ccc(-c2nc3ccccc3nc2-c2ccc(OC)cc2)cc1	1.1	0.9	-2.9	-0.3	-5.3	5.5	x
S=C(Nc1ccc(N2CCOCC2)cc1)Nc1ccc2nc(-c3ccco3)c(-c3ccco3)nc2c1	3.0	50.5*	4.5	17.7	-2.6	49.8*	5.5
O=[N+]([O-])c1ccc(O)c(C=Nc2ccc3oc(Cc4ccc(Cl)cc4)nc3c2)c1	-8.7	8.4	4.5	1.5	-8.1	41.4*	-0.6
COc1ccc2c3c(cccc13)OC2=O	0.5	-2.8	11.3	0.9	0.4	5.9	x
CCOc1ccc(C(=O)Oc2cc(C)[nH]c(=O)c2[N+](=O)[O-])cc1	0.8	6.3	7.2	2.4	0.9	61.4*	2.2
O=C(O)CC(CCc1ccccc1)OC1OC(CO)C(O)C(O)C1O (stereo not given)	3.3	-9.0	-10.5	-7.1	-11.7	52.7*	12.7
CC(C)OCCCNC(=S)NNC(=O)C(c1ccccc1)c1ccccc1	-2.3	-2.9	-0.2	0.3	1.6	-11.6	x
COc1cc(Sc2ccc(C)cc2)c(OC)cc1N	-19.0	3.6	5.5	6.2	1.1	47.3*	7.4
CCOC(=O)C1=C(CC)Nc2ccccc2N=C1NC(=O)c1cc(S(=O)(=O)N2CCOCC2)ccc1C	0.3	x	x	x	x	x	x
C1=CC2=NC34CCCCC3CC3=C(CCCC3)N4C2=CC1=NC1CCCCC1 (stereo not given)	6.5	8.9	5.2	0.2	-0.5	76.3*	8.3
Cc1ccc2c(c1)[nH]c1c(=O)n(Cc3ccco3)cnc12	-0.7	4.7	0.6	0.3	0.8	3.7	x
Cc1nnc2c(SC(C)C)nc3ccccc3n12	-0.2	-3.1	4.6	2.7	-0.4	41.6*	5.3
Cc1ccc(O)c(Cn2nnc3ccccc32)c1	0.2	3.5	2.4	-3.9	0.7	3.7	x
O=C(COc1ccc(-n2cnnn2)cc1)NC1CCCCC1	-3.0	-5.0	-2.3	-1.9	-2.5	-3.6	x
CN1CCN(C/C(=C2/N=C(c3ccccc3)OC2=O)N(C)C)CC1	6.8	-4.0	-0.5	-1.1	0.5	5.0	x
O=C1C(Cl)=C(NCCCO)C(=O)c2ccccc21	-10.7	5.6	0.1	-0.3	2.2	61.9*	8.9
Cc1csc(Cn2c(CN(C)C)nc3ccccc3c2=O)n1	-1.6	0.4	2.4	2.5	3.6	42.8*	4.1
CN1CCc2cccc3c2[C@@H]1Cc1ccc(O)c(O)c1-3	-2.0	15.2	3.2	4.5	-5.5	93.7*	13.5
CCOc1ccc(OCc2ccc(C(=O)Nc3ccc(Cl)cn3)o2)cc1	2.5	-13.6	-1.0	-6.6	-4.8	-0.2	x
COc1cc(C)c(S(=O)(=O)NCc2cccnc2)cc1C	-3.3	2.2	4.4	-3.1	3.5	6.4	x
COC(=O)c1ccccc1NC(=O)C1CCN(S(=O)(=O)c2cc(C)ccc2OC)CC1	-5.1	3.4	4.5	0.2	-0.4	73.8*	1.3
SMILES	PAD4 inh	PME-1 primary	LYPLA2 counter	Fam108B inh	LYPLA1 inh	GSTO1 inh	GSTO1 confirm	others
O=C(CCl)N1CCCC1c1ccc2c(c1)OCCO2 (stereo not given)	0.6	-6.8	1.2	-1.0	-3.2	54.8*	69.6*	GSTO1 ABPP inh=7.0
O=C(NCc1ccccc1)c1c(Cl)nc(Cl)c(Cl)c1Cl	-0.2	-8.2	0.0	-5.7	-0.8	41.0*	57.7*
CCN(CC)P(=O)(Nc1ccc(Br)cc1)c1c(C)nn(CCC#N)c1NC(=O)c1ccc(Cl)cc1 (stereo not given)	-4.3	-0.5	-4.0	1.9	-2.2	47.3*	22.7
Cc1ccc(N(CC(=O)N/N=C/c2ccco2)S(=O)(=O)c2ccccc2)cc1	3.3	-5.7	1.1	-0.8	-2.7	-2.6	x
O=C(NCc1ccccn1)c1ccc(OC2CCN(Cc3ccccc3)CC2)cc1	-2.2	0.3	2.9	5.7	1.2	-3.8	x
Cc1ccc(-c2cc(NC(=O)CCl)n(-c3ccccc3)n2)cc1	1.4	-4.9	7.5	-1.5	0.3	73.2*	86.4*
NC1=NC(=O)/C(=C/c2cc(Br)c(O)c(Br)c2)S1	-28.4	-6.5	2.2	5.6	1.1	41.0*	81.3*
COc1ccc(S(=O)(=O)n2oc(=O)cc2-c2ccccc2)cc1OC	3.2	1.3	-0.9	-0.9	-1.8	40.3*	-1.2
Cn1c(=O)oc2cc(S(=O)(=O)NC3CCCCC3)ccc21	6.6	-0.8	3.4	6.3	0.6	13.3	x
C=CCn1c(Cc2ccccc2)nc2c(cnn2-c2ccccc2)c1=O	-1.4	6.3	-2.6	-1.0	0.9	0.2	x
Oc1ccc(O)c(-c2cnns2)c1	0.0	1.4	-3.3	2.1	-6.9	88.9*	-5.2
c1ccc(CCCOCCC2CO2)cc1 (stereo not given)	1.3	-3.7	3.7	0.1	0.1	95.7*	93.7*	GSTO1 ABPP inh=60.0
C=CCNC(=O)COc1ccc(Br)cc1Cl	-1.3	0.8	1.6	3.9	3.3	66.0*	5.1
O=C(Nc1ccc2cn[nH]c2c1)c1c(Cl)cccc1Cl	0.1	-4.3	5.6	-2.9	1.7	19.5	x
COc1ccc(OCCCCn2c(CO)nc3ccccc32)cc1	1.2	0.2	5.0	3.2	1.1	6.6	x
CCOc1cccc(CNc2ccc(O)cc2)c1OCc1ccccc1Cl	0.9	33.7*	19.7	5.9	6.8	77.1*	4.6
